# Measured values from PubChem BioAssay (EPA / NIEHS).
# Several values for one entry are separate records, joined by “and”; a condition that tells them apart may be missing. Equal values may be shown once. More than one record can exist for a structure, and the calls need not agree. Activity calls are given as the source filed them. Rule for the calls: active = hit-call score of the fitted dose curve at least 0.9, where 1 is the maximum; inactive = score below 0.9.
# Experiment: ATG_Oct_MLP_CIS: Attagene CIS-FACTORIAL HepG2 Assay for human Octamer-Binding Transcription Factor (Oct) (AID 2282993)
# Conditions: HepG2 Attagene cis-factorial Oct reporter, mRNA; actives raise or lower the signal
# Description: ATG_CIS is a cell-based, multiplexed-readout assay that uses HepG2, a human liver cell line, with measurements taken at 24 hours after chemical dosing in a 24-well plate.ATG_Oct_MLP_CIS is one of 52 assay component(s) measured or calculated from the ATG_CIS assay. It is designed to make measurements of mRNA induction, a form of inducible reporter, as detected with fluorescence intensity signals by Reverse transcription polymerase chain reaction (RT-PCR) and Capillary electrophoresis technology.Data from the assay component ATG_Oct_MLP_CIS was analyzed into 1 assay endpoint. This assay endpoint, ATG_Oct_MLP_CIS, was analyzed with bidirectional fitting relative to DMSO as the negative control and baseline of activity. Using a type of inducible reporter, measures of mRNA for gain or loss-of-signal activity can be used to understand the reporter gene at the transcription factor-level as they relate to the gene POU2F1. Furthermore, this assay endpoint can be referred to as a primary readout, because this assay has produced multiple assay endpoints where this one serves a reporter gene function. To generalize the intended target to other relatable targets, this assay endpoint is annotated to the dna binding intended target family, where the subfamily is POU domain protein.
# Human liver HepG2 cells are transiently transfected with multiple reporter transcription units (MRTUs) in 6-well plates using FuGene 6 reagent (Roche; 3 ml FuGene/1 mg DNA). The MRTU constructs are regulated by a cis-regulating element (promoter). […] A major difference between the CIS and TRANS system is that in CIS activities of endogenous TFs are measured, whereas the TRANS assay evaluates changes in activities of exogenous, chimeric NR-Gal4 proteins. […] At the end of 24 hour incubation, total RNA was isolated using TriZol reagent (Invitrogen). The isolated RNA is then reverse-transcribed using oligo(dT) primer and Mo-MLV reverse transcriptase (Invitrogen) with DNAse I (Ambion) treatment for 30 min. The one-tenth of the produced cDNA was amplified by PCR using Taq DNA polymerase (Invitrogen) and two reporter sequence-specific primers. The PCR products were fluorescently labeled by primer extension with 6-arboxyfluorescein (6-FAM) 5'-labeled reporter sequence-specific primer (2 min at 95 C, 20 s at 68 C and 10 min at 72 C) and these products were digested with 5U of HpaI (New England Biolabs) for 2h at 37 C. The fragments were purified using Qiaquick PCR columns (Qiagen), analyzed on an ABI 3130xL genetic analyzer (Applied Biosystems) with peak positions identified by using a set of X-rhodamine (ROX)-labeled MapMarker1000 molecular weight standards (BioVentures). The raw capillary electrophoresis data was processed using Attagraph software (Attagene).
Compound,outcome,AC50
OC1CCCCC1,inactive,–
O=C(O)c1ccccc1C(c1ccc(O)cc1)c1ccc(O)cc1,inactive,–
CCCCCCCCOC(=O)CCCCCCCCC(=O)OCCCCCCCC,inactive,–
O=C(/C=C/c1ccc(O)cc1)CC(=O)/C=C/c1ccc(O)cc1,inactive,–
CCC(C)(C)C1CCC(O)CC1 (stereo not given),inactive,–
CC(C)(C)c1cccc(C(C)(C)C)c1O,–,166 µM (active)
OCCC(F)(F)C(F)(F)C(F)(F)C(F)(F)C(F)(F)C(F)(F)C(F)(F)C(F)(F)F,–,46.6 µM (active) and 113 µM (active)
CC(C)CCCCCCOC(=O)CCCCC(=O)OCCCCCCC(C)C,inactive,–
CCC(=C(c1ccc(O)cc1)c1ccc(OCCN(C)C)cc1)c1ccccc1,inactive,7.1 µM (active) and 11.1 µM (active)
c1ccc2cc3c(ccc4ccccc43)cc2c1,inactive,1.21 µM (active) and 7.63 µM (active)
CCCCCCCCCCCCCCCS(=O)(=O)Oc1ccccc1,inactive,–
CCCCC[C@H](O)CC(=O)CCc1ccc(O)c(OC)c1,inactive,–
CCCCCCCC(=O)O,inactive,–
CCCCCCCCCCCCc1ccccc1S(=O)(=O)O,inactive,–
NC(=O)N(O)[C@@H]1C=C[C@H](Oc2cccc(Oc3ccc(F)cc3)c2)C1,–,33 µM (active)
Cc1cc(C)c(O)c(C)c1,–,100 µM (active)
CCCOc1sc(C(=O)N2CCC(c3cc(CN)ccc3F)CC2)c(C)c1Br,inactive,–
Cc1oc(-c2ccccc2)nc1CCOc1ccc(C[C@H](Nc2ccccc2C(=O)c2ccccc2)C(=O)O)cc1,–,18.2 µM (active)

Compound,outcome,AC50
CCc1nn(C2CCCCC2)c2cc(C3(C#N)CCC(C(=O)O)CC3)ccc12 (stereo not given),inactive,–
Oc1cccc(O)c1,inactive,–
Cc1ccc(S(=O)(=O)O)c(C)c1,inactive,–
NCC(F)(F)C(F)(F)C(F)(F)C(F)(F)C(F)(F)C(F)(F)C(F)(F)F,inactive,–
Oc1cc2ccccc2c2ccccc12,inactive,–
COC(=O)CCCCC(=O)OC,inactive,–
CC(C)(C)c1ccc(O)c(C(C)(C)C)c1,inactive,–
O=C1OC2(c3ccccc31)c1cc(Br)c(O)c(Br)c1Oc1c2cc(Br)c(O)c1Br,inactive,66.2 µM (active)
COc1ccc([N+](=O)[O-])cc1N,inactive,–
Cc1cc(CCN2CCN(c3nsc4ccccc34)CC2)cc2c1NC(=O)CC2(C)C,–,8.81 µM (active)
CC(=O)CC(C)(C)O,inactive,–
c1ccc2c(c1)Cc1ccccc1-2,inactive,–
O=C(OCCOCCOC(=O)c1ccccc1)c1ccccc1,inactive,–
O=C(O)Cc1cc(I)c(Oc2cc(I)c(O)c(I)c2)c(I)c1,–,34.8 µM (active) and 33.3 µM (active)
Nc1cccc2c(N)cccc12,inactive,–
CC1=C(/C=C/C(C)=C/C=C/C(C)=C/C(=O)O)C(C)(C)CCC1,inactive,24.2 µM (active)
CCCCOCCO,inactive,–
C#C[C@]1(O)CC[C@H]2[C@@H]3CCC4=CC(=O)CC[C@@H]4[C@H]3CC[C@@]21C,inactive,–
